About 300 (9.4%) of roughly 3,200 compounds showed activity. Many of the other results were omitted from the sample, so actives are more common in it than they were.
System: A673/TR/shEF
Test: cell viability (LOESS-normalised, relative to median of negative controls) (log2 ratio); higher = more viable cells (less compound effect), active = hit call of the paper (over 3 MAD below the median)
Conditions: treatment time: 72 h
Method in brief: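 Viability of A673/TR/shEF Ewing sarcoma cells was determined by CellTiter-Glo luminescence. The cells, at 1,500 per well in 384-well plates, were grown with or without doxycycline from 24 h before compound addition to switch on EWS-FLI1 shRNA knockdown, then exposed for three days to library compounds at two or more concentrations or to DMSO controls. Signals were LOESS-corrected plate by plate, normalised to the negative-control median and log2-transformed.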

[1] = 0.103 µM, library screen: screen3, EWS-FLI1 expression: high (no doxycycline)
[2] = 0.103 µM, library screen: screen3, EWS-FLI1 expression: low (doxycycline-induced shRNA knockdown)
[3] = 0.308 µM, library screen: screen3, EWS-FLI1 expression: high (no doxycycline)
[4] = 0.308 µM, library screen: screen3, EWS-FLI1 expression: low (doxycycline-induced shRNA knockdown)
[5] = 0.926 µM, library screen: screen3, EWS-FLI1 expression: high (no doxycycline)
[6] = 0.926 µM, library screen: screen3, EWS-FLI1 expression: low (doxycycline-induced shRNA knockdown)
[7] = 2.8 µM, library screen: screen3, EWS-FLI1 expression: high (no doxycycline)
[8] = 2.8 µM, library screen: screen3, EWS-FLI1 expression: low (doxycycline-induced shRNA knockdown)
[9] = 8.3 µM, library screen: screen3, EWS-FLI1 expression: high (no doxycycline)
[10] = 8.3 µM, library screen: screen3, EWS-FLI1 expression: low (doxycycline-induced shRNA knockdown)
[11] = 25 µM, library screen: screen3, EWS-FLI1 expression: high (no doxycycline)
[12] = 25 µM, library screen: screen3, EWS-FLI1 expression: low (doxycycline-induced shRNA knockdown)
[13] = 0.25 µM, library screen: screen1, EWS-FLI1 expression: high (no doxycycline)
[14] = 0.25 µM, library screen: screen1, EWS-FLI1 expression: low (doxycycline-induced shRNA knockdown)
[15] = 2.5 µM, library screen: screen1, EWS-FLI1 expression: high (no doxycycline)
[16] = 2.5 µM, library screen: screen1, EWS-FLI1 expression: low (doxycycline-induced shRNA knockdown)
[17] = 0.25 µM, library screen: screen2, EWS-FLI1 expression: high (no doxycycline)
[18] = 0.25 µM, library screen: screen2, EWS-FLI1 expression: low (doxycycline-induced shRNA knockdown)
[19] = 2.5 µM, library screen: screen2, EWS-FLI1 expression: high (no doxycycline)
[20] = 2.5 µM, library screen: screen2, EWS-FLI1 expression: low (doxycycline-induced shRNA knockdown)

Measured: cell viability (log2)

CCCCCCOC(=O)/N=C(/N)c1ccc(NCc2nc3cc(C(=O)N(CCC(=O)OCC)c4ccccn4)ccc3n2C)cc1
active: [11] -0.441
inactive: [1] -0.0699 | [2] -0.0234 | [3] -0.0119 | [4] -0.019 | [5] 0.046 | [6] -0.0404 | [7] -0.0778 | [8] 0.0123 | [9] -0.0381 | [10] 0.0285 | [12] 0.0312

Cn1c(CNc2ccc(C(=N)N)cc2)nc2cc(C(=O)N(CCC(=O)O)c3ccccn3)ccc21
inactive: [1] 0.00826 | [2] 0.00201 | [3] 0.0563 | [4] 0.0276 | [5] 0.0456 | [6] 0.123 | [7] -0.0294 | [8] 0.0652 | [9] 0.0628 | [10] 0.0736 | [11] 0.0838 | [12] 0.0437

CCN(CC)S(=O)(=O)c1ccc(C(=O)N(CCC(=O)OC)c2ccccn2)cc1
inactive: [13] 0.0834 | [14] 0.147 | [15] 0.162 | [16] 0.127

NCCCCCN
inactive: [13] 0.0699 | [14] 0.0406 | [15] 0.114 | [16] 0.103

Cc1coc2ccccc2c1=O
inactive: [13] 0.143 | [14] 0.1 | [15] 0.138 | [16] 0.165

CC1=CC(=O)CC(C)(C)[C@@]1(O)/C=C/C(C)=C\C(=O)O
inactive: [13] 0.103 | [14] 0.084 | [15] 0.143 | [16] 0.165

CC(=O)O[C@@H]1CC2C(C)(C)CCC(=O)[C@]2(C)C2CC[C@@]3(C)[C@H](c4ccoc4)OC(=O)C4OC43[C@@]21C (some centres undefined)
inactive: [13] 0.0305 | [14] 0.0828 | [15] 0.127 | [16] 0.0866

O=C(NC(C(=O)N1CCCCC1)=C1CCCCC1)c1ccccc1
inactive: [13] 0.107 | [14] 0.0798 | [15] 0.0724 | [16] 0.127

COC(=O)C1=C(C)N=c2s/c(=C/c3ccc(OC)cc3OC)c(=O)n2C1c1cccs1 (centres undefined)
inactive: [13] 0.0522 | [14] 0.13 | [15] 0.0666 | [16] 0.065

CCCCCCCCc1ccc(CCC(N)(CO)CO)cc1
active: [11] -0.341 | [12] -0.161
inactive: [1] 0.0814 | [2] 0.0528 | [3] 0.0332 | [4] -0.0148 | [5] 0.0328 | [6] 0.0341 | [7] 0.00825 | [8] 0.0473 | [9] -0.0193 | [10] 0.0563

CCCCCCCCCCCC1=C(O)C(=O)C=C(O)C1=O
inactive: [13] 0.161 | [14] 0.0381 | [15] 0.097 | [16] 0.0519

CC(=O)O[C@H]1C[C@@H](OC(C)=O)C(C)(C)C2CC(=O)[C@]3(C)C(CC[C@@]4(C)[C@H](c5ccoc5)OC(=O)[C@H]5O[C@]543)[C@]21C (some centres undefined)
inactive: [13] 0.116 | [14] 0.174 | [15] 0.177 | [16] 0.123

CCCCCCCCCCC[C@@H](C[C@@H]1OC(=O)[C@H]1CCCCCC)OC(=O)[C@H](CC(C)C)NC=O
active: [15] -0.116
inactive: [1] 0.0583 | [2] 0.00452 | [13] -0.0226 | [14] 0.0354 | [3] 0.0475 | [4] 0.11 | [5] -0.01 | [6] 0.0194 | [16] 0.178 | [7] -0.0124 | [8] 0.136 | [9] -0.103 | [10] -0.0203 | [11] -0.119 | [12] -0.0365

COC(=O)C[C@H]1C(C)(C)C2(Cl)O[C@@]34CC2C(=O)[C@]1(C)C3CC[C@]1(C)C4=CC(=O)O[C@H]1c1ccoc1 (some centres undefined)
inactive: [13] 0.0526 | [14] 0.0775 | [15] 0.126 | [16] 0.163

C=C1C(=O)O[C@@H]2C[C@@]3(C)CCC[C@H](C)C3=C[C@H]12
inactive: 0.025 µM, library screen: screen2, EWS-FLI1 expression: high (no doxycycline) 0.148 | 0.025 µM, library screen: screen2, EWS-FLI1 expression: low (doxycycline-induced shRNA knockdown) 0.0581 | [13] 0.0724 | [14] -0.00207 | [17] 0.177 | [18] 0.0288 | [15] 0.152 | [16] 0.0584 | [19] 0.0901 | [20] 0.000642 | 25 µM, library screen: screen2, EWS-FLI1 expression: high (no doxycycline) -0.0554 | 25 µM, library screen: screen2, EWS-FLI1 expression: low (doxycycline-induced shRNA knockdown) -0.102

CN(C)CCCN1c2ccccc2Sc2ccccc21
inactive: [13] 0.0889 | [14] 0.0795 | [17] 0.0137 | [18] -0.394 | [15] 0.107 | [16] 0.224
active: [19] -1.62 | [20] -0.801

CN(C)CCCN1c2ccccc2Sc2ccc(C(F)(F)F)cc21
inactive: [13] 0.067 | [14] 0.0785 | [17] 0.0818 | [18] 0.0662 | [15] 0.0754 | [16] 0.158 | [19] 0.181 | [20] 0.0843

CN(C)CCCN1c2ccccc2Sc2ccc(Cl)cc21
inactive: [1] 0.0728 | [2] 0.128 | [13] 0.1 | [14] 0.155 | [17] 0.141 | [18] 0.1 | [3] 0.122 | [4] 0.0127 | [5] 0.0627 | [6] 0.015 | [15] 0.206 | [16] 0.191 | [19] 0.129 | [20] 0.0664 | [7] -0.0176 | [8] 0.0383 | [9] 0.101 | [10] 0.0471 | [11] -0.0174 | [12] 0.0242

CC(=O)Oc1cc(-c2coc3cc(OC(C)=O)c(OC(C)=O)c(OC(C)=O)c3c2=O)cc(OC(C)=O)c1OC(C)=O
inactive: [13] 0.0397 | [14] -0.0292 | [15] 0.0912 | [16] -0.0545

CC1(C)C=Cc2c(c3c(c4c(=O)c(-c5ccc(O)cc5)coc24)OC(C)(C)CC3)O1
inactive: [13] 0.057 | [14] 0.068 | [15] 0.105 | [16] 0.116

O=C(O)c1ccc2c(c1)OCO2
inactive: [13] 0.146 | [14] 0.102 | [15] 0.137 | [16] 0.0963

NC1(C(=O)O)CCc2cc(C(=O)O)ccc21 (centres undefined)
inactive: [18] 0.0469 | [19] 0.0221 | [20] 0.107
active: [17] -0.364

C/C(=C\c1ccc(C(=O)O)cc1)c1ccc2c(c1)C(C)(C)CCC2(C)C
inactive: [17] 0.00709 | [18] 0.0496 | [19] 0.0275 | [20] 0.0889

C=C(C)Cn1c(COc2ccc(Cl)cc2Cl)n[nH]c1=S
inactive: [13] 0.0645 | [14] -0.015 | [15] 0.0851 | [16] -0.014

CC(C)CC(NP(=O)(O)O[C@@H]1O[C@@H](C)[C@H](O)[C@@H](O)[C@H]1O)C(=O)NC(Cc1c[nH]c2ccccc12)C(=O)O (some centres undefined)
inactive: [17] 0.0833 | [18] 0.00183 | [19] 0.149 | [20] -0.00437

COc1cc(CN2CCN(Cc3ccccc3F)CC2)cc(OC)c1OC
inactive: [13] 0.0928 | [14] 0.0533 | [15] 0.0786 | [16] 0.127

OC[C@H]1N[C@H](CO)[C@@H](O)[C@@H]1O
inactive: [17] 0.176 | [18] 0.0684 | [19] 0.108 | [20] 0.0354

Cc1ccc(C(C)C)c(O)c1C(=O)O
inactive: [13] 0.112 | [14] 0.00973 | [15] 0.164 | [16] 0.0715

CC(C)[C@@H]1NC(=O)[C@H](CCCCN)NC(=O)[C@@H](Cc2c[nH]c3ccccc23)NC(=O)[C@H](Cc2ccc(O)cc2)NC(=O)[C@H](C)N(C)C(=O)[C@H](Cc2ccccc2)NC1=O
inactive: [17] 0.191 | [18] 0.085 | [19] 0.149 | [20] 0.111

CCC(C)C(N)C1=NC(C(=O)N[C@@H](CC(C)C)C(=O)N[C@H](CCC(=O)O)C(=O)N[C@H](C(=O)N[C@H]2CCCCNC(=O)[C@H](CC(N)=O)NC(=O)[C@@H](CC(=O)O)NC(=O)[C@H](Cc3cnc[nH]3)NC(=O)[C@@H](Cc3ccccc3)NC(=O)[C@H]([C@@H](C)CC)NC(=O)[C@@H](CCCN)NC2=O)[C@@H](C)CC)CS1 (some centres undefined)
inactive: [13] 0.0992 | [14] -0.0505 | [15] 0.131 | [16] 0.0875

CC(C)C[C@@H]1NC(=O)[C@H](CCCN)NC(=O)[C@H](C(C)C)NC(=O)[C@H](Cc2ccc(O)cc2)N[C@@H](CCC(=O)O)C(=O)N[C@@H](CC(N)=O)C(=O)[C@@H](Cc2ccccc2)NC(=O)[C@H](Cc2ccccc2)NC(=O)[C@@H]2CCCN2C(=O)[C@@H](Cc2ccccc2)NC1=O
active: [13] -0.767 | [15] -2.84 | [16] -2.45
inactive: [14] -0.0111

CC(C)C[C@@H]1NC(=O)[C@H](CCCN)NC(=O)[C@H](C(C)C)NC(=O)[C@@H]2CCCN2C(=O)[C@@H](Cc2ccccc2)NC(=O)[C@H](CC(C)C)NC(=O)[C@H](CCCN)NC(=O)[C@H](C(C)C)NC(=O)[C@@H]2CCCN2C(=O)[C@@H](Cc2ccccc2)NC1=O
active: [13] -1.96 | [14] -0.176 | [15] -3.79
inactive: [16] -0.0354

CC1=CCCC(=O)C2CC(C)(C)C2CC1 (centres undefined)
inactive: [13] 0.0664 | [14] 0.0572 | [15] 0.102 | [16] 0.0635

CC(=O)O[C@H]1C[C@@]2(C)[C@H](c3ccoc3)OC(=O)[C@H]3O[C@]32[C@@]2(C)C1[C@]1(C)C(C[C@H]2OC(C)=O)C(C)(C)[C@H](OC(C)=O)C[C@@H]1OC(C)=O (some centres undefined)
inactive: [13] -0.00983 | [14] 0.0592 | [15] 0.0456 | [16] 0.0721

From the supplement of paper PMC6089552
